This is a sample that favours compounds with a hit; in the whole collection about 3.5% have one here.
MITF inh: blocks human microphthalmia-associated transcription factor; AlphaScreen MITF homodimerization, bead proximity signal; inhibition, % at 2.6 µM; actives 0.91% (n = 650,000); AID 1259374; in the data active = inhibition above about 50%;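 also: 0% = vehicle wells with protein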
GPR151 activ: activates the human receptor GPR151; PathHunter beta-arrestin GPR151 cells, luminescence; activation, % at 11.2 µM; actives 1% (n = 650,000); Q8TDV0; in the data active = activation above about 4.9%;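 also: 0% = median of compound wells and 100% = cells with positive control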
FBW7 activator: human FBW7 E3 ligase activation, primary screen; AID 1259310; normalized activity (activation), % at 26.1 µM; Q969H0; AlphaScreen FBW7–phospho-cyclin E peptide binding, activator screen; actives 0.13% (n = 650,000); in the data active = normalized activity above about 1.9%;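 also: purified mutant Fbw7 with reduced substrate affinity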
Target sequence (Q969H0 whole entry, looked up): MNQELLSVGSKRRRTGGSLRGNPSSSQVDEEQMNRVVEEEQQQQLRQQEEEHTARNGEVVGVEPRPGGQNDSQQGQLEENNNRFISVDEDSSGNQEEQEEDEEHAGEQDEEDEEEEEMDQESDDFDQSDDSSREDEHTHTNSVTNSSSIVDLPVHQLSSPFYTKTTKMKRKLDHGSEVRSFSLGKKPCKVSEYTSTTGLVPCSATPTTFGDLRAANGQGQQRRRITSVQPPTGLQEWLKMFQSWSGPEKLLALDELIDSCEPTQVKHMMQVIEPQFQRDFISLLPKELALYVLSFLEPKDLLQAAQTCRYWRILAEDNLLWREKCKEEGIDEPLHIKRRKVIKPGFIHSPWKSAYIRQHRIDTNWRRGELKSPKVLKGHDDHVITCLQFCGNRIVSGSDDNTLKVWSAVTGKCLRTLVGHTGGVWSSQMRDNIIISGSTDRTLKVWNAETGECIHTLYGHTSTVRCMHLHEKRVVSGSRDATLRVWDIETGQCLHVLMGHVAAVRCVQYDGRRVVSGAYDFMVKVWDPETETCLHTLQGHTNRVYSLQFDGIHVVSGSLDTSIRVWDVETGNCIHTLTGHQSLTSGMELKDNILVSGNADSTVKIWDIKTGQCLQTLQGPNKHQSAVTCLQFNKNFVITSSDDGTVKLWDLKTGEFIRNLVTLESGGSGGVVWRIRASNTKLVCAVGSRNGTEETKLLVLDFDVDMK
TEAD-YAP inh: TEAD-YAP interaction inhibition | HEK-TIYL cells, TEAD-Gal4/YAP UAS-luciferase luminescence | inhibition, % at 9.12 µM | actives 1.4% (n = 640,000); in the data active = inhibition above about 32%;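 also: 0% = median of test compound wells and 100% = reference inhibitor wells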
The depositor's hits bear a star.

SMILES | MITF inh | GPR151 activ | FBW7 activator | TEAD-YAP inh
CC(=O)c1ccc2c(c1)C1C=CCC1C(C(=O)O)N2 (stereo unspecified) | 79* | -2 | 0 | 5
CCc1ccc(C2CC(=O)NC(SCC(=O)OC(C)C)=C2C#N)cc1 (stereo unspecified) | 13 | 1 | 0 | 3
CC1=Nc2cc(C(=O)NCCCOC(C)C)ccc2Sc2ccccc21 | -2 | 1 | 0 | 38*
Cc1oc(-c2ccccc2Cl)nc1CS(=O)CC(=O)NCc1ccc2c(c1)OCO2 (stereo unspecified) | 18 | -1 | 3.9* | 10
CS(=O)(=O)N1CCN(c2ccccc2NC(=O)c2ccc([N+](=O)[O-])o2)CC1 | 5 | -1 | 0 | 5
OCC1CCN(C2CCCN(Cc3ccccc3C(F)(F)F)C2)CC1 (stereo unspecified) | -1 | -2 | 0 | -4
CC(C)N(C(=O)c1ccc(-c2nc3ccccc3s2)cc1)C(C)C | -11 | -1 | 0 | 54*
O=C(Nc1ccc2c(c1)CN(C(=O)C1CCOC1)CC2)c1ccccc1Cl (stereo unspecified) | 8 | 0 | 0 | 51*
COc1ccccc1-n1c(NC(=O)c2cccs2)n[nH]c1=S | -15 | -1 | 0 | -32
COc1cccc(N/C=C(/C#N)c2nc(-c3ccc(F)cc3)cs2)c1 | 1 | 1 | 0 | 0
CN1/C(=C\C(=O)COC(=O)CCC(=O)c2ccc3c(c2)OCCO3)C(C)(C)c2ccccc21 | 0 | 1 | 0 | -1
Cc1ccc2[nH]c3c(c2c1)CCNC31CCN(C(=O)N[C@@H](C)c2ccccc2)CC1 | 16 | 1 | 0 | -16
CC(C)(C)c1ccc(C(=O)NCCOc2ccccc2F)cc1 | 4 | -1 | 1 | 59*
CCCCNC(=O)c1sc2nc(C)nc(N(C)c3ccc(C(C)C)cc3)c2c1C | -8 | 5 | 0 | -5
COc1ccc2c(c1)C(=NN=C(N)N)c1cc(OC)ccc1-2 | -11 | 0 | 0 | 59*
O=C(Nc1ccc(NC(=O)C2CC2)cn1)c1ccco1 | 4 | -2 | 0 | 48*
CC1=C(C#N)C(=O)NC(=O)/C1=C\c1ccc(-c2ccc(S(=O)(=O)O)cc2)o1 | 59* | 0 | -1 | -1
COc1ccc(/C(N)=N/OC(=O)c2ccc(C)cc2Cl)cc1 | 3 | 0 | 0 | -15
COc1ccc(/C=C2\C=C(c3ccccc3)N(c3cccc4ccccc34)C2=O)cc1 | 18 | -2 | 0 | 57*
CCS(=O)(=O)Nc1ccc(NS(=O)(=O)CC)c(C(C(C)=O)C(C)=O)c1 | -22 | 1 | 0 | 2
CN(C)CCCOc1ccc(-c2cccc(C(F)(F)F)c2)cn1 | 9 | -1 | 1 | -11
COc1ccc(/C=N/NC(=O)c2cc([N+](=O)[O-])ccc2O)cc1 | -5 | -9 | 0 | 33*
CCCc1ccc(/C=C/c2ccccc2)nc1 | 16 | -4 | 0 | 34*
CCN1C(=O)/C(=C\c2ccc(Cl)cc2Cl)C(C(=O)OC)=C1C | 16 | -2 | 0 | 1
Cc1ccc(Oc2ccc(S(=O)(=O)N3CCOCC3)cc2C(N)=O)c(-n2nc3ccccc3n2)c1 | 0 | 0 | 0 | 41*
SMILES | MITF inh | GPR151 activ | FBW7 activator | TEAD-YAP inh
Nc1nc2c(s1)CCc1c-2cnn1-c1ccccc1 | -3 | -1 | 0 | 45*
CC1(c2cccc(Cc3cccc(C4(C)CCCCC4)c3O)c2O)CCCCC1 | 12 | -2 | 0 | 6
CCOC(=O)c1nnn(-c2nonc2N)c1CN(Cc1ccccc1)C(C)C | 2 | 1 | 0 | 44*
CCOC(=O)C1CCN(C(=O)COc2ccc(C)cc2)CC1 | 16 | 0 | 0 | 10
COc1ccc(-c2cnn3ccc(NCCO)nc23)cc1OC | -4 | 0 | 0 | 57*
COC(=O)C(NC(C)=O)(Nc1ncc(Cl)cc1Cl)C(F)(F)F (stereo unspecified) | 11 | 0 | 0 | 6
COc1ccccc1Nc1nc(Nc2ccc(Br)cc2)nc(C)c1[N+](=O)[O-] | 0 | -1 | 0 | -1
c1ccc(CNc2ccc3ncc(-c4ccc5c(c4)OCO5)n3n2)nc1 | 7 | 1 | 0 | 58*
COc1ccc(NC(=O)CCS(=O)(=O)Cc2ccccc2)c([N+](=O)[O-])c1 | -7 | 0 | 0 | 58*
CCOC(=O)c1c(C)[nH]c(C(=O)N/N=C\c2ccccc2O)c1C | -1 | 0 | 0 | 35*
CC1CN(Cc2ccoc2)Cc2cc(Cl)ccc2O1 (stereo unspecified) | 0 | 0 | 0 | 1
Cc1cccc(OCCCC(=O)Nc2nc3ccccc3[nH]2)c1 | 6 | 2 | 1 | 71*
Cc1cccc(C)c1-n1c(SCc2ccccc2F)nc2c(sc(=S)n2-c2c(C)cccc2C)c1=O | 0 | 2 | 0 | 41*
N/C(=N\N=C\c1ccccc1F)SC1CC(=O)N(c2ccccc2)C1=O (stereo unspecified) | 2 | 1 | 0 | 7
O=C(NCc1cccnc1)c1cncc(-c2ccccc2)c1 | -13 | -1 | 0 | 0
Cc1ccc(OCCN(C)C(=O)C2CC23CCN(Cc2cccc4nccnc24)CC3)cc1 (stereo unspecified) | 13 | -1 | 0 | 3
COCCSc1nsc(NC(=O)Nc2cccc(C(C)=O)c2)n1 | 3 | 0 | 0 | 33*
CCCCCCOc1ccc(NC(=O)CC2SC(N)=NC2=O)cc1 (stereo unspecified) | 4 | -1 | 0 | 4
CCCCC(=O)NC(c1ccccc1OC)c1cc([N+](=O)[O-])c2cccnc2c1O (stereo unspecified) | 51* | -1 | 0 | 28
Cc1nc2c(nnn2Cc2ccccc2)c(=O)n1C | 9 | -1 | 0 | 6
Cc1onc(-c2ccccc2Cl)c1C(=O)Nc1ccc(-c2nc3ccccc3[nH]2)cc1 | -3 | 4 | 0 | 33*
COc1ccc(CCNC(=O)Cn2cc(NC(=O)CCOc3ccccc3)cn2)cc1 | 0 | 2 | 0 | 5
COc1ccc(/C=C/C(=O)c2cccnc2)cc1OC | 43 | 1 | 0 | 0
O=C(Oc1cccc(NC(=O)c2ccccc2Cl)c1)c1ccc2c(c1)OCO2 | -9 | 2 | 0 | 60*
COC(=O)C(C(=O)OC)C(Nc1cccc(C)c1)c1ccccc1 (stereo unspecified) | -18 | -1 | 0 | -4
SMILES | MITF inh | GPR151 activ | FBW7 activator | TEAD-YAP inh
C[C@@H]1O[C@@H](OC[C@H]2O[C@@H](Oc3c(-c4ccc(O)c(O)c4)oc4cc(O)cc(O)c4c3=O)[C@H](O)[C@@H](O)[C@@H]2O)[C@H](O)[C@H](O)[C@H]1O | 83* | -1 | 0 | 3
CNC(=S)N1CCN(c2nccnc2NS(=O)(=O)c2ccc(C(C)(C)C)cc2)CC1 | 21 | 0 | -1 | 7
O=C(Nc1ccc(Br)cc1)C(=O)C1C(=O)Nc2ccccc21 (stereo unspecified) | 6 | 0 | 0 | 3
CC1CN2C(=O)Cc3c(S(=O)(=O)NCc4cccs4)ccc(c32)S1 (stereo unspecified) | 9 | -1 | 0 | 8
COc1ccc(OC)c(NC(=O)NNC(=O)c2csc(C)c2C)c1 | 2 | 2 | 0 | 10
O=C(Nc1ccc(-c2nc3ccccc3o2)cc1)C1CCN(Cc2ccccn2)CC1 | -2 | 0 | 0 | -5
COc1ccc(CCNc2cc(Nc3cnccn3)nc(N)n2)cc1 | -6 | -1 | 0 | 35*
Cn1cnc([N+](=O)[O-])c1Sc1nc2ccccc2[nH]1 | 1 | -1 | 0 | 56*
Cc1ccc(C2=NNC(c3ccncc3)S2)cc1 (stereo unspecified) | 8 | -1 | 0 | -12
CCCCCCCCCCCCC[N+](C)(C)Cc1ccccc1 | 24 | 1 | 0 | 38*
